Measured values from ChEMBL document CHEMBL4513141, “CO-ADD screening of NIH (USA) - Clinical Collection” (2021).
Results with a measured potency or affinity are listed apart.

What was measured:
Klebsiella pneumoniae = conditions: Concentration 20 uM; ASSAY_TEST Inhibition of Bacterial Growth; detection method Absorption (OD600); MEDIA CAMHB; plate type 384well; NBS; CORNING #3640; time 18 hr
Candida albicans = conditions: 20 µM
Cryptococcus neoformans = conditions: Concentration 20 uM; ASSAY_TEST Inhibition of Fungal Growth; detection method Resazurin; Absorption (OD600-OD570); plate type 384well; NBS; CORNING #3640

| Structure (SMILES) | Inhibition (Klebsiella pneumoniae) [%] | Inhibition (Candida albicans) [%] | Inhibition (Cryptococcus neoformans) [%] |
| --- | --- | --- | --- |
| NS(=O)(=O)c1cc2c(cc1C(F)(F)F)NCNS2(=O)=O [HYDROFLUMETHIAZIDE] | 13.59 | -0.33 | -2.31 |
| Cc1[nH]c(=O)c(C#N)cc1-c1ccncc1 [MILRINONE] | 13.45 | 3.54 | -6.55 |
| CC(COc1ccccc1Cc1ccccc1)N1CCCCC1.O=P(O)(O)O (stereo unspecified) | 14.21 | 3.69 | 0.43 |
| O=c1c(O[C@@H]2O[C@H](CO)[C@H](O)[C@H](O)[C@H]2O)c(-c2ccc(O)c(O)c2)oc2cc(O)cc(O)c12 [HYPEROSIDE] | 17.1 | 1.21 | -13.27 |
| Cc1ccc(N(CC2=NCCN2)c2cccc(O)c2)cc1 [PHENTOLAMINE] | 6.34 | 2.06 | -2.31 |
| CC(C(O)c1ccc(O)cc1)N1CCC(Cc2ccccc2)CC1.O.O=C(O)C(O)C(O)C(=O)O (stereo unspecified) | 15.53 | 2.38 | -4.72 |
| CN(C)[C@@H]1C(=O)C(C(=O)NCN2CCCC2)=C(O)[C@@]2(O)C(O)=C3C(=O)c4c(O)cccc4[C@@](C)(O)C3CC12 (stereo partly specified) | 7.32 | 0.75 | -8.19 |
| O=C1C(c2c(O)[nH]c3ccccc23)=Nc2ccccc21 | 6.26 | 9.69 | -4.77 |
| O=c1[nH]c(=O)n(C2CCCO2)cc1F (stereo unspecified) [TEGAFUR] | 13.49 | 3.66 | -3.75 |
| NC(CO)(CO)CO.O=C(c1ccccc1)c1ccc2n1CCC2C(=O)O (stereo unspecified) [KETOROLAC TROMETHAMINE] | 3.11 | -0.08 | -4.39 |
| COC1=CC(=O)C[C@@H](C)[C@]12Oc1c(Cl)c(OC)cc(OC)c1C2=O [GRISEOFULVIN] | 11.08 | 3.42 | -0.94 |
| C[C@]12CC[C@@H]3c4ccc(OS(=O)(=O)[O-])cc4CC[C@H]3[C@@H]1CCC2=O.[Na+] [ESTRONE SODIUM SULFATE] | 1.74 | 3.72 | -4.65 |
| Nc1ccn([C@@H]2O[C@H](CO)[C@@H](O)[C@@H]2O)c(=O)n1 [CYTARABINE] | 5.64 | 2.79 | -8.77 |
| COc1ccc(C2CNC(=O)C2)cc1OC1CCCC1 (stereo unspecified) [ROLIPRAM] | 19.56 | 4.38 | -5.22 |
| CC(C)NCC(O)COc1ccc(CCOCC2CC2)cc1.Cl (stereo unspecified) [BETAXOLOL HYDROCHLORIDE] | 15.59 | 2.88 | -9.53 |
| CNC(=C[N+](=O)[O-])NCCSCc1ccc(CN(C)C)o1.Cl [RANITIDINE HYDROCHLORIDE] | 4.5 | 2.99 | 5.97 |
| Cc1cccc(Nc2ccncc2S(=O)(=O)NC(=O)NC(C)C)c1 [TORSEMIDE] | 8.97 | 2.49 | 0.39 |
